Data published in the supplement of paper PMC10849652.
The full data set covers some 7,900 targets. This sample favours those with a hit. About 0.6% of all pairs of compound and target were hits. Values without a mark were called inactive.

Experiments:
Test in all cases: log2 fold change, soluble protein after heating vs DMSO (PISA); higher = thermal stabilisation; K562 cells, 10 uM, 30 min; active = over 0.2 and 3.5 SD of the protein, either way, in both replicates (recomputed)
[1] = compound: CC[C@@H]1C(=O)N(C)c2cnc(Nc3ccc(C(=O)NC4CCN(C)CC4)cc3OC)nc2N1C1CCCC1
Method in brief: (§1)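 K562 cells at 2×10^6 cells/mL were treated for 30 min with 10 μM compound, and aliquots were heated for 3 min over 48°C-58°C before pooling. Extraction used PBS with 0.5% NP-40 at 4°C, and soluble protein was the supernatant after 21,000xg for 90 min, measured by TMTpro 16plex LC-MS/MS with channel sums equalised. Thermal stability values, relative to control samples and from duplicates, are log2 fold changes.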

[2] = compound: CC[C@@H]1C(=O)N(C)c2cnc(Nc3ccc(C(=O)N[C@H]4CC[C@H](N5CCN(CC6CC6)CC5)CC4)cc3OC)nc2N1C(C)C [volasertib]
Method in brief: as §1

[3] = compound: CC[C@H](C)N1C=C(C2=C(C=C(C=C21)C3=CN=C(C=C3)N4CCNCC4)C(=O)NCC5=C(C=C(NC5=O)C)C)C
Method in brief: as §1

[4] = compound: CC[C@H](C)[C@@H](C(=O)N[C@@H]([C@@H](C)O)C(=O)N[C@@H](CC(C)C)C(=O)[C@]1(CO1)C)NC(=O)[C@H]([C@@H](C)CC)N(C)C(=O)C [epoxomicin]
Method in brief: as §1

[5] = compound: CCn1c(C(=O)N(C2CC2)C2CC2)cc2c3c(ncn3C)c(Nc3cc(C)n(C)n3)nc21
Method in brief: as §1

[6] = compound: CCn1cc(-c2ccnc3[nH]c(-c4cccc(CN(C)C)c4)cc23)c(-c2ccc(NC(=O)N(C)C)cc2)n1
Method in brief: as §1

[7] = compound: CN(C)CC(=O)Nc1ccc2[nH]c(=O)c3ccccc3c2c1
Method in brief: as §1

[8] = compound: CN(CCOC1=CC=C(C=C1)C[C@H]2C(=O)NC(=O)S2)C3=CC=CC=N3 (racemic) [rosiglitazone]
Method in brief: as §1

[9] = compound: CN1C2=C(C3=C1C(=O)N(N=C3)CC4=CC(=CC=C4)N)SC(=C2)S(=O)C
Method in brief: as §1

[10] = compound: CN1CCC(CNc2ccc3ncc(-c4cccc(OC(F)(F)F)c4)n3n2)CC1
Method in brief: as §1

UniProt Q13530, sequence (Q13530 whole entry, looked up): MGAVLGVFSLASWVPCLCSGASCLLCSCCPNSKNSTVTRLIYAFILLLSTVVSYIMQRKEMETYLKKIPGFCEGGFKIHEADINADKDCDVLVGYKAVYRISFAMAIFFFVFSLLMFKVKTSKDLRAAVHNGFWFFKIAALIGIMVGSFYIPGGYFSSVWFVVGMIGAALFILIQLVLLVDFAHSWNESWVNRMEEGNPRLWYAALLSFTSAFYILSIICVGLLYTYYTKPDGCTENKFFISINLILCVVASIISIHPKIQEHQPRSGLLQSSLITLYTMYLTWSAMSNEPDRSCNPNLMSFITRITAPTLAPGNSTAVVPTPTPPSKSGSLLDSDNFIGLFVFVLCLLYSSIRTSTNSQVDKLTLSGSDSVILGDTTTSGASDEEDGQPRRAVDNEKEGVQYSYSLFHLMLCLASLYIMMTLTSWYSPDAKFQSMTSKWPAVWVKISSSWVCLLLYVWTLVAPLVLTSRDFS
UniProt P51148, sequence (P51148 whole entry, looked up): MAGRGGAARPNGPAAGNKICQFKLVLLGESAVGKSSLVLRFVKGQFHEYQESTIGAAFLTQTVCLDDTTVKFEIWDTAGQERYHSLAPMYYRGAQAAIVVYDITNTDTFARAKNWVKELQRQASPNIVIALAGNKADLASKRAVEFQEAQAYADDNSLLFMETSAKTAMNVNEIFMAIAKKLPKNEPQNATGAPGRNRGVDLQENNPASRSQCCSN
UniProt Q6NUM9, sequence (Q6NUM9 whole entry, looked up): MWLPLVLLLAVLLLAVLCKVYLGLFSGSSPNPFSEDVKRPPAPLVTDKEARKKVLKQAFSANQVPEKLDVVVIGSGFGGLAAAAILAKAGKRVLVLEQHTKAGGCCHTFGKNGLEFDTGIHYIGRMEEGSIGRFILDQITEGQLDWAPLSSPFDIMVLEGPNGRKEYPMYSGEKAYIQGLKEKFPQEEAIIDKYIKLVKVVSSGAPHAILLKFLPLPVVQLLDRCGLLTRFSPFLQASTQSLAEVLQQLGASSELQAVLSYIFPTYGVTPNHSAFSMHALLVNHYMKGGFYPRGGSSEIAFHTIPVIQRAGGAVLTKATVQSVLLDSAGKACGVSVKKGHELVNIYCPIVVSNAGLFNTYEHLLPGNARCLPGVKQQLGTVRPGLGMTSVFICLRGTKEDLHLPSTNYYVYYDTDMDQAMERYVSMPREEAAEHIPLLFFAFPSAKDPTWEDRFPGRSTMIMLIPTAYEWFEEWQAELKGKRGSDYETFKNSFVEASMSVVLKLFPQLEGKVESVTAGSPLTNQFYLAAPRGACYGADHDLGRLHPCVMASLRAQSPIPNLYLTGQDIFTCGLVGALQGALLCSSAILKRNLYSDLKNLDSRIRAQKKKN
UniProt Q9BWF3, sequence (Q9BWF3 whole entry, looked up): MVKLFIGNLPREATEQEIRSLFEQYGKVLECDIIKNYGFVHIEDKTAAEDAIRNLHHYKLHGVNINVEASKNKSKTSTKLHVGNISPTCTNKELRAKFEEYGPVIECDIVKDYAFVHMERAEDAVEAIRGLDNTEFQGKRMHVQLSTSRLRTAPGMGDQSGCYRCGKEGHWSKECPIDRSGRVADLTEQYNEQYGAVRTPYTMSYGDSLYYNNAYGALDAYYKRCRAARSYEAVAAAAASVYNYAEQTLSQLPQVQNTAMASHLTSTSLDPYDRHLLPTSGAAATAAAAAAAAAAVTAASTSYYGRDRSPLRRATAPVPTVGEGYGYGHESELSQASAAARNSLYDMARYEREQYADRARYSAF
UniProt Q9UKM9, sequence (Q9UKM9 whole entry, looked up): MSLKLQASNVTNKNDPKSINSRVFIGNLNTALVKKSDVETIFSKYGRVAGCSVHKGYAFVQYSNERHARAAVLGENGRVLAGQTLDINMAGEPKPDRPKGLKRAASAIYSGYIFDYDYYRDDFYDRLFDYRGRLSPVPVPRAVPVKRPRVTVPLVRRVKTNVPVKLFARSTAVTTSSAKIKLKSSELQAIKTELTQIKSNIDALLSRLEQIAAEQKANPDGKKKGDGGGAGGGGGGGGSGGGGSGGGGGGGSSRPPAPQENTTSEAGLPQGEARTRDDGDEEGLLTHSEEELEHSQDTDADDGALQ
UniProt Q9BXP2, sequence (Q9BXP2 whole entry, looked up): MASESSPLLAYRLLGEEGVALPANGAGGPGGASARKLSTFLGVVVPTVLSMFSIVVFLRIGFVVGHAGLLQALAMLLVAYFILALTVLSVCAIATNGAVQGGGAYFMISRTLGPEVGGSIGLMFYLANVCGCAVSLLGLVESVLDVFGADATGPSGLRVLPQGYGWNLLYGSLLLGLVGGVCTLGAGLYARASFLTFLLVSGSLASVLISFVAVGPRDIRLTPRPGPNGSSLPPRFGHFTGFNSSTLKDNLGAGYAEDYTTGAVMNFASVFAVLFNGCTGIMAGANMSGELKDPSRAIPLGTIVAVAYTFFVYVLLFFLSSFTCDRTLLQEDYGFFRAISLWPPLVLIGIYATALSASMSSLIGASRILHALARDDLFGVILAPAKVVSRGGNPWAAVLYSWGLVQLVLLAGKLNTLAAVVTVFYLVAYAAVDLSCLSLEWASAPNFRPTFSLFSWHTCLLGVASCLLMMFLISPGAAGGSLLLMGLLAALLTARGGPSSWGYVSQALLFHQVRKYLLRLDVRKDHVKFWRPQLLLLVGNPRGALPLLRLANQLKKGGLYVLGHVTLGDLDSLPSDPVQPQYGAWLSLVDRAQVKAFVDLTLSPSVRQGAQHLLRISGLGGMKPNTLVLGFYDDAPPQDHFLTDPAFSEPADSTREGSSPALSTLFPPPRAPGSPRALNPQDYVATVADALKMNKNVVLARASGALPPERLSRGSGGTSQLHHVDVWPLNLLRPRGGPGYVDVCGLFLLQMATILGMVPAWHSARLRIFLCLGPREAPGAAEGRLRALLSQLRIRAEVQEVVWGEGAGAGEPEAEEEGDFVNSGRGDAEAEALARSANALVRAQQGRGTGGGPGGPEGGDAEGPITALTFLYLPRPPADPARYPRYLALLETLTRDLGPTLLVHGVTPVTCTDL
UniProt Q9UPN6, sequence (Q9UPN6 whole entry, looked up): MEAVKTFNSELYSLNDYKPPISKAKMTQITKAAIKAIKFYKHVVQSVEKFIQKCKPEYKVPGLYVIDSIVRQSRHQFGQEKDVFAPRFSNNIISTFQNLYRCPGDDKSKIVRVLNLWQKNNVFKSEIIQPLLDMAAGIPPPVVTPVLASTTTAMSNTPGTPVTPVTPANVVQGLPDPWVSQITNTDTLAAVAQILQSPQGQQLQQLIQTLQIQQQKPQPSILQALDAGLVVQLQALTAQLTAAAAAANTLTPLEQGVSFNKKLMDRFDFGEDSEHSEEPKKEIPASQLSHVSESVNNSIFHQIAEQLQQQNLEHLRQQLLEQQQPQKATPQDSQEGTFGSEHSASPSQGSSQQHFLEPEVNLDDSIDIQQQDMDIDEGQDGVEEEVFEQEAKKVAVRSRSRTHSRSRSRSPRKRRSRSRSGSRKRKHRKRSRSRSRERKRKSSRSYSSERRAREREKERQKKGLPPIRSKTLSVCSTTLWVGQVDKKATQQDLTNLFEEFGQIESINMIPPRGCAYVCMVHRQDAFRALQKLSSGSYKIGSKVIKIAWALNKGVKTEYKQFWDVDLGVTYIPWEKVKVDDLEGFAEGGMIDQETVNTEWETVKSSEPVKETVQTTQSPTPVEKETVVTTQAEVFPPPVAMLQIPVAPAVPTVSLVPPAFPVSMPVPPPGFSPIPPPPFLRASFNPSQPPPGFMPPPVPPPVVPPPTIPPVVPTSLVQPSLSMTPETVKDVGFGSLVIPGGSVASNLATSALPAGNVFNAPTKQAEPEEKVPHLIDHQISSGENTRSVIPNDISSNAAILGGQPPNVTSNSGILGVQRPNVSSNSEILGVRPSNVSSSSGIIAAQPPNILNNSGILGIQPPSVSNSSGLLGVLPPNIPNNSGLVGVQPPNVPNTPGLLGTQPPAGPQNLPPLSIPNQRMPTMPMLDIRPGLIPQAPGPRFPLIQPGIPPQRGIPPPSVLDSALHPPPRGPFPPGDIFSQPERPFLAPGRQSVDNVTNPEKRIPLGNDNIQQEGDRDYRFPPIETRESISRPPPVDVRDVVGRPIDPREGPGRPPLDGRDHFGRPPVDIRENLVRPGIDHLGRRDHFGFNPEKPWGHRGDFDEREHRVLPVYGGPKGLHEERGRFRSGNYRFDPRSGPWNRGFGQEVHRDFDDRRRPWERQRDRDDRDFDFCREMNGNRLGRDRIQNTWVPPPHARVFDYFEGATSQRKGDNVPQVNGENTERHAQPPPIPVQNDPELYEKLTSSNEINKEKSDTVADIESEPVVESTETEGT
UniProt P18754, sequence (P18754 whole entry, looked up): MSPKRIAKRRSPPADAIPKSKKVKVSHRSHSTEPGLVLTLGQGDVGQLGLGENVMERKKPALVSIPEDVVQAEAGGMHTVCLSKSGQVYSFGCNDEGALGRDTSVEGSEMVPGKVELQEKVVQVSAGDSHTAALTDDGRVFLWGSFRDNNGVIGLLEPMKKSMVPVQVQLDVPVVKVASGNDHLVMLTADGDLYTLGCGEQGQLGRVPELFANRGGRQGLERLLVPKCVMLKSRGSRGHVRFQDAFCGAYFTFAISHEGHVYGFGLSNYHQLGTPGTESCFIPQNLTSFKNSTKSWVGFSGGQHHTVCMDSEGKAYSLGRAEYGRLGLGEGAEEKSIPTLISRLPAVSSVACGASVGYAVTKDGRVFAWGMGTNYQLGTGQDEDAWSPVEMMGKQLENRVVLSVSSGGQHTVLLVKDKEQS
UniProt Q8IZQ5, sequence (Q8IZQ5 whole entry, looked up): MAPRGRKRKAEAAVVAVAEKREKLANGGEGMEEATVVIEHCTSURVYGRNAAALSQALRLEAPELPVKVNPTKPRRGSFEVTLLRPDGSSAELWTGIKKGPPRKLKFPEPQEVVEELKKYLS
UniProt Q9Y3L5, sequence (Q9Y3L5 whole entry, looked up): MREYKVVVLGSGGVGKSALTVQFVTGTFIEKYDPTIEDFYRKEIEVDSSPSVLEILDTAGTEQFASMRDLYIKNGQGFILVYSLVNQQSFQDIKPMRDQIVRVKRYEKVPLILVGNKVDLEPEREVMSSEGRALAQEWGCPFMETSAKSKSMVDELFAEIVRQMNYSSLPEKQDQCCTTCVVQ

Target	log2 fold change [1]	log2 fold change [2]	log2 fold change [3]	log2 fold change [4]	log2 fold change [5]	log2 fold change [6]	log2 fold change [7]	log2 fold change [8]	log2 fold change [9]	log2 fold change [10]
RALY (UniProt Q9UKM9)	0.113	-0.05	0.136	-0.277	0.012	0.173	0.001	-0.134	0.358	0.092
RABGGTA (UniProt Q92696)	0.029	-0.087	-0.013	0.021	-0.032	-0.051	-0.015	0.054	-0.111	-0.023
SAFB2 (UniProt Q14151)	0.018	0.118	-0.022	-0.246	-0.003	0.203	-0.061	-0.028	0.235	0.23
RCN3 (UniProt Q96D15)	-0.033	0.053	-0.031	-0.118	0	-0.007	-0.019	0.029	-0.03	-0.234
RETSAT (UniProt Q6NUM9)	-0.073	-0.073	0.024	-0.003	-0.083	-0.012	0.036	0.042	-0.011	0.053
RAB5C isoform 2 (UniProt P51148)	0.004	0.045	-0.024	0	0.029	-0.002	0	-0.011	-0.032	0.018
SELENOH (UniProt Q8IZQ5)	0.001	0.01	-0.05	0.058	0.024	-0.051	0.041	-0.002	0.084	0.065
RIPK1 (UniProt Q13546)	-0.069	-0.478 (active)	0.12	-0.01	-0.046	0.041	0.08	0.111	0.022	-0.099
RBIS (UniProt Q8N0T1)	0.105	0.06	-0.012	0.204	0.034	0.075	-0.108	-0.008	0.026	-0.034
RPS14 (UniProt P62263)	0.043	0.362	0.023	-0.031	0.015	0.122	-0.066	-0.056	0.095	0.158
RBM4 (UniProt Q9BWF3)	-0.043	-0.3 (active)	0.057	-0.018	-0.079	0.059	-0.024	-0.034	0.129	-0.091
RBM17 (UniProt Q96I25)	-0.08	-0.422 (active)	0.085	0.066	-0.271	-0.059	0.048	0.099	0.088	-0.037
SH3GL1 (UniProt Q99961)	-0.137	-0.459 (active)	0.082	0.008	-0.077	-0.028	0.091	0.062	-0.006	-0.196
SLC12A9 (UniProt Q9BXP2)	0.014	-0.034	-0.016	0.059	0.037	-0.016	-0.02	0.034	-0.075	-0.136
SKP1 (UniProt P63208)	-0.012	-0.02	-0.027	0.034	0.035	-0.035	-0.019	-0.02	-0.126	0.244
SIRT2 (UniProt Q8IXJ6)	0.077	0.624 (active)	0.043	-0.015	-0.017	-0.038	0.009	0.033	-0.041	-0.025
SERINC3 (UniProt Q13530)	0.165	0.075	-0.144	-0.092	0.029	-0.064	0.043	0.049	-0.014	0.046
SETD3 (UniProt Q86TU7)	-0.017	-0.018	0.055	-0.024	-0.004	-0.002	-0.02	0.015	-0.056	0.06
RUFY1 (UniProt Q96T51)	-0.145	-0.355 (active)	0.07	-0.015	0.009	0.06	0.033	0.036	0.032	-0.058
RETREG3 (UniProt Q86VR2)	-0.04	-0.132	0	0.048	0.026	-0.043	0.008	0.016	-0.02	-0.149
RHEB (UniProt Q15382)	0.038	0.013	-0.014	0.002	0.022	0.02	0.016	0.026	-0.068	-0.003
RRP12 (UniProt Q5JTH9)	0.246	0	0.029	0.054	-0.036	-0.057	-0.046	0.026	0.066	0.161
SCAF8 isoform 2 (UniProt Q9UPN6)	-0.065	-0.27	0.037	0.101	-0.003	0.071	0.1	0.091	-0.045	0.015
RCC1 isoform 2 (UniProt P18754)	-0.037	-0.063	0.044	0.118	-0.185	-0.02	0.168	0.053	-0.09	0.11
RAP2C (UniProt Q9Y3L5)	0.02	0.05	0.042	0.172	0.054	0.097	0.052	-0.045	-0.105	0.173
RAP1GDS1 isoform 5 (UniProt P52306)	-0.018	-0.27	0.077	0	0.01	-0.008	-0.017	0.072	-0.012	-0.002
RAB33B (UniProt Q9H082)	-0.016	-0.014	-0.04	-0.009	-0.005	0.09	-0.031	0.033	-0.067	-0.006
SEC23IP (UniProt Q9Y6Y8)	-0.069	-0.005	0.032	-0.009	-0.101	-0.057	0.012	0.289	-0.008	-0.133
RBM22 (UniProt Q9NW64)	-0.027	-0.3 (active)	0.002	-0.009	-0.018	0.061	-0.058	0.005	0.011	-0.003
RCOR1 (UniProt Q9UKL0)	0.116	0.001	0.212	0.002	-0.002	-0.033	0.006	0.077	-0.024	-0.037
